One may read the AC50 as the concentration giving half of the maximal activity seen.

Consider 36 compounds from PubChem BioAssay (EPA / NIEHS).

Values joined by “and” are separate entries in the source; they are usually repeats but may differ in a detail not shown here. Identical values can stand only once. Active and inactive are the calls of the source. The calls were made as follows: active = hit-call score of the fitted dose curve at least 0.9, where 1 is the maximum; inactive = score below 0.9.

Read-out in the experiment: TIMP metallopeptidase inhibitor 1 (TIMP1), TIMP1 (gene 7076)
As to the kind of experiment: BSK_MyoF_TIMP1: BioMAP Diversity Plus: MyoF Assay for TIMP metallopeptidase inhibitor 1 (TIMP1) Biomarker Activity (AID 2284269). The note with it: primary human lung fibroblasts. Summed up: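 Fibroblasts from human lung are dosed with chemical, cultured 24 h, and assayed for TIMP-1 by ELISA. Increases over the DMSO baseline are scored, with SRB total-protein staining run in parallel for cytotoxicity.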
Consider `COc1cc(OC)nc(NC(=O)NS(=O)(=O)c2ncccc2C(=O)N(C)C)n1`, for which the result was inactive. On to `CCCCC(CC)CO[N+](=O)[O-]` (stereo unspecified), for which the outcome was inactive. Still for that read-out and setting: with `Nc1ccc(-c2ccc(N)c(Cl)c2)cc1Cl` the entry was “inactive”; with `CC1(C)Cc2cccc(O)c2O1`, “inactive”. Turning to `COP(=S)(OC)Oc1cc(Cl)c(Cl)cc1Cl`, the result was inactive. Same read-out and setting: with `ClC1=C(Cl)[C@]2(Cl)[C@H]3[C@H]([C@H]4C=C[C@H]3C4)[C@@]1(Cl)C2(Cl)Cl` the entry was “inactive”. Same read-out and setting: with `BrCCBr` the entry was “inactive”; with `Oc1c(I)cc(I)cc1I`, “inactive”. Same read-out and setting: with `OCc1ccco1` the entry was “inactive”. Take `COP(=S)(OC)Oc1c(Cl)cc(C)cc1Cl`: the result was inactive. `CCOC(=O)/C=C(C)/C=C/C[C@@H](C)CCCC(C)C`: the AC50 is 29.8 µM (active).

As for `CCOP(=S)(OCC)SCCS(=O)(=O)CC`, the result was inactive. In the case of `COC[C@H](C)N(C(=O)CCl)c1c(C)csc1C`, the outcome was inactive. Same read-out and setting: with `O=S(=O)(c1ccc(Cl)cc1)c1ccc(Cl)cc1` the entry was “inactive”. As for `CCCCCCCCC(=O)NCc1ccc(O)c(OC)c1`, the outcome was inactive. As to `O=C(O)C(F)(F)C(F)(F)C(F)(F)C(F)(F)C(F)(F)C(F)(F)F`, the outcome was inactive.

Take `CC(=O)C(Cl)C(=O)N(C)C` (stereo unspecified): the outcome was inactive. Take `CC(C)CCCCCCOC(=O)c1ccccc1C(=O)OCCCCCCC(C)C`: the outcome was inactive. As to `C(=NC1CCCCC1)=NC1CCCCC1`, the AC50 is 6.97 µM (active). For the compound `CCOP(=S)(OCC)Oc1ccc(S(C)=O)cc1` (stereo unspecified), the outcome was inactive. For `COP(=S)(OC)Oc1ccc(Sc2ccc(OP(=S)(OC)OC)cc2)cc1`, the outcome was inactive. The same measure, in the same setting: with `O=C(O)CCC(F)(C(F)(F)F)C(F)(F)F` the entry was “inactive”. The same measure, in the same setting: with `COC(=O)c1sccc1S(=O)(=O)NC(=O)Nc1nc(C)nc(OC)n1` the entry was “inactive”; with `Oc1ccc(-c2ccccc2)cc1`, “inactive”. Consider `CCNc1nc(NC(C)(C)C)nc(SC)n1`, for which the outcome was inactive. On the same count and under the same terms, with `CC(C)c1ccc(CO)cc1` the entry was “inactive”; with `COP(=S)(OC)Oc1ccc(S(=O)(=O)N(C)C)cc1`, “inactive”; with `NC(=S)Nc1ccccc1`, “inactive”. `Nc1ncc([N+](=O)[O-])s1`: the result was inactive. Take `Nc1cccc2ccccc12`: the outcome was inactive. The same measure, in the same setting: with `O=[N+]([O-])c1ccc2c3c(cccc13)CC2` the entry was “inactive”. The same measure, in the same setting: with `O=Cc1cccc(Oc2ccccc2)c1` the entry was “inactive”. The same measure, in the same setting: with `CCSC(C)CC1CC(=O)C(C(CC)=NOC/C=C/Cl)=C(O)C1` (stereo unspecified) the entry was “inactive”. For the compound `O=C(O)C(F)(F)C(F)(F)C(F)(F)C(F)(F)C(F)(F)C(F)(F)C(F)(F)C(F)(F)C(F)(F)C(F)(F)F`, the AC50 was 4.33 µM (active) and 5.2 µM (active).

With `ClC(Cl)=C(Cl)C(Cl)=C(Cl)Cl`, the outcome was inactive.

`O=C(OC1CCCCC1)c1ccccc1C(=O)OC1CCCCC1`: the AC50 was 25.7 µM (active).
